Only some compounds are listed: those with a hit (about 4.5% of all), similar ones and a draw of the others.
PfHsp90 yeast 2 = growth inhibition of PfHsp90-expressing yeast, primary screen, antimalarial PfHsp90 inhibitor project, S. cerevisiae, BacTiter-Glo luminescence, single point, set 2; BacTiter-Glo ATP, 48 h; yeast lacking PDR1 and PDR3 efflux regulators; inhibition, % at 9.4 µM; actives 0.32% (n = 310,000);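 active means every replicate shows inhibition above about 80%, whatever the replicate mean, limit read from the data; inconclusive means mean inhibition reaches the set limit but some replicate falls short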;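 further: 0% = DMSO neutral controls and 100% = 20 µM radicicol positive controls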
tim10-1 inh = growth inhibitors of tim10-1 mutant yeast, primary screen, luminescence, uHTS; S. cerevisiae tim10-1 ts strain growth, BacTiter-Glo, 24 h; inhibition, % at 20 µM; actives 2.2% (n = 330,000); AID 463190, 2010;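 active means inhibition of at least 40%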;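 further: mutant grown at 25 °C; 0% = DMSO wells with yeast and 100% = wells holding no yeast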
TIM10 inh = growth inhibitors of isogenic TIM10 control yeast, primary screen, counter-screen for tim10-1 yeast inhibitor project, luminescence, uHTS; S. cerevisiae TIM10 strain growth, BacTiter-Glo luminescence, 24 h; inhibition, % at 10 µM; actives 1.4% (n = 330,000); AID 463195, 2010;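 active means inhibition of 40% or more at the single tested concentration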;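 further: wild-type TIM10 isogenic control strain grown at permissive 25 °C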
SKKanGAS inh = S. pyogenes SKKanGAS growth inhibitors in kanamycin, primary screen, streptokinase expression inhibitor project, SKKanGAS strain, BacTiter-Glo luminescence; 6 h; actives 1.3% (n = 300,000); inhibition, % at 7.5 µM; AID 1662, 2009;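 active means mean replicate score, as percent of positive control median, at least 50; inconclusive means mean below 50 but one replicate at or above 50; inactive means mean and every replicate below 50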;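 further: strain carries kanamycin resistance gene driven by streptokinase promoter and grows in 40 µg/ml kanamycin; loss of luminescence reflects streptokinase promoter inhibition or plain growth inhibition; 0% = median of DMSO wells and 100% = positive control at its reference dose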
NLRP3 yeast inh = NALP3 inflammasome inhibitors in reconstituted yeast, primary screen, luminescence, uHTS. inhibition, % at 10 µM. Yeast reconstituted NLRP3/ASC/caspase-1, beta-gal luminescence, 24 h. AID 2825, 2010. actives 0.39% (n = 330,000);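 active means inhibition of 50% or more; inactive means inhibition below 50%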;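 further: plate controls were induced DMSO wells for no effect and uninduced yeast grown without galactose for full effect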
tim23-1 inh = growth inhibitors of tim23-1 mutant yeast, primary screen, luminescence, uHTS; S. cerevisiae tim23-1 growth, BacTiter-Glo luminescence, 24 h; inhibition, % at 20 µM; actives 1.3% (n = 330,000);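 active means growth inhibition of the mutant yeast at or above 50%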;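 further: temperature-sensitive mutant grown at 25 °C; plate controls were DMSO-treated mutant yeast for no effect and medium wells lacking yeast for full effect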
tim23-1 confirm = tim23-1 mutant yeast growth inhibitors, confirmation, luminescence, single concentration. S. cerevisiae tim23-1 growth, BacTiter-Glo luminescence, 24 h. actives 83% (n = 4,400). AID 463218, 2010. shares compounds with tim23-1 inh. inhibition, % at 20 µM;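 active means inhibition above about 39% in either of two replicate wells at 20 µM, limit read from the data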;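 further: temperature-sensitive tim23-1 mutant grown at 25 °C; 0% = DMSO wells with yeast and 100% = medium wells without yeast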
Starred values were filed as active, the others as inactive; ? = inconclusive; . = not tested or not shown.

SMILES | PfHsp90 yeast 2 | tim10-1 inh | TIM10 inh | SKKanGAS inh | NLRP3 yeast inh | tim23-1 inh | tim23-1 confirm
COc1ccc(C2CC(c3ccccc3)=NN2c2ccc(N)cc2)cc1 (configuration not stated) | -12 | 28 | 27 | -6 | 22 | 51* | 41*
O=C(NC(=S)Nc1ccc(F)c(Cl)c1)C1CC1 | -22 | 29 | 7 | 1 | 27 | 54* | 33
CC(C)NS(=O)(=O)c1ccc(NC(=O)C(C)OC(=O)CCC(=O)c2cccs2)cc1 (configuration not stated) | . | 1 | 7 | . | 9 | 8 | .
CCC(=O)OCC(=O)[C@@]1(OC(=O)CC)[C@@H](C)C[C@H]2[C@@H]3CCC4=CC(=O)C=C[C@]4(C)[C@@]3(Cl)[C@@H](O)C[C@@]21C | -33 | 35 | 24 | . | 1 | 55* | 40*
CCCCN(C(=O)c1ccc2c(c1)OCCO2)c1c(N)n(CC(C)C)c(=O)[nH]c1=O | . | 12 | 6 | 11 | 5 | 58* | 58*
CCN(CC)C(=O)[C@H]1C[C@H](CC(=O)NCCC2=CCCCC2)C(=O)N2CCc3c([nH]c4ccc(Cl)cc34)[C@]12C | 60 | 16 | -1 | . | . | 58* | 33
Cc1ccc(/C=N/NC(=O)c2csc3c2CCCC3)cc1 | . | 35 | 22 | -3 | 32 | 63* | 59*
COc1ccc(CNC(=O)C(C)Sc2ccc(S(=O)(=O)N3CCOCC3)cn2)cc1 (configuration not stated) | -3 | 21 | 17 | . | 1 | 23 | .
CCN(Cc1ccccc1)C(=O)COC(=O)[C@@H]1CCCN1C(=O)c1cccs1 | . | 17 | -2 | . | 18 | 13 | .
COc1cccc2sc(N(CCCN(C)C)C(=O)c3ccc(S(=O)(=O)N4CCc5ccccc5C4)cc3)nc12 | 12 | 26 | 8 | 15 | 12 | 1 | .
CCOC(=O)c1ccccc1NC(=O)COC(=O)CCNS(=O)(=O)c1cccs1 | 10 | 22 | 11 | . | 5 | 31 | .
O=C(NC(=S)Nc1ccc(Br)cc1)C1CCC1 | 3 | 27 | 10 | -3 | 34 | 57* | 34
CCOc1ccc(NS(=O)(=O)c2ccc(C(=O)NNC(=O)c3ccccc3O)cc2)cc1 | 24 | 11 | -9 | 17 | 22 | -1 | .
COc1cccc2[nH]c(C(=O)NCC3CCCO3)cc12 (configuration not stated) | 15 | 8 | -4 | -3 | 3 | -4 | .
CC1CC1C(=O)OCC(=O)NCc1ccccc1 (configuration not stated) | 0 | 5 | -1 | . | 5 | 8 | .
COc1ccc(C(=O)NCCn2ccc3ccccc32)cc1 | 5 | -11 | 3 | 6 | 31 | 26 | .
Cc1ccc(S(=O)(=O)NC(C)(C)C)cc1C(=O)OCC(=O)N1CCCC1=O | . | 7 | 3 | -7 | -13 | 8 | .
Cc1nnc(SCC(=O)Nc2nsc(-c3ccc(C(C)(C)C)cc3)n2)s1 | . | 39 | 18 | -6 | 7 | 51* | 41*
CC1(C)Cc2ccccc2-c2nc(NN)[nH]c(=O)c21 | 1 | 36 | 2 | 4 | -2 | 51* | 36
Oc1ccccc1-c1cc(-c2ccc3c(c2)OCCO3)n[nH]1 | 47 | 31 | 31 | -19 | 34 | 66* | -2
COc1ccc(-c2ncccc2O)cc1 | 13 | -4 | 1 | 0 | -25 | -6 | .
O=C(NC(=S)NCc1ccc(Cl)cc1)c1ccco1 | -18 | 14 | -4 | . | 22 | 51* | 45*
C=CCN=c1scc(-c2ccco2)n1/N=C/c1ccc(O)c(O)c1O | 15 | -10 | -6 | -3 | 15 | 64* | 62*
O=C(CCl)Nc1cccc(Oc2ccccc2)c1 | -11 | 14 | 14 | 13 | -25 | 52* | 33
CC(=O)COc1cccc2ccc(/C=C/c3ccc(Br)s3)nc12 | 5 | 24 | 28 | 15 | 25 | 55* | 45*
SMILES | PfHsp90 yeast 2 | tim10-1 inh | TIM10 inh | SKKanGAS inh | NLRP3 yeast inh | tim23-1 inh | tim23-1 confirm
C(=N\Nc1nc2ccccc2s1)/c1cccs1 | -26 | 0 | 18 | -12 | 11 | 59* | 38
CCc1ccc(C2NC(=O)c3ccccc3O2)cc1 (configuration not stated) | -15 | 9 | 10 | ? | 37 | 52* | 29
COc1c(Cl)cnn(-c2ccccc2)c1=O | 15 | 3 | 15 | -4 | 2 | -3 | .
Cc1ccc(Cl)cc1NC(=O)COC(=O)C1CCCC1 | 31 | 12 | -3 | -3 | -2 | 14 | .
N/C(=N\OC(=O)N1CCOCC1)c1ccccc1 | 24 | -10 | 11 | 2 | 15 | 13 | .
Brc1cccc(-c2n[nH]c(-c3ccccc3)n2)c1 | -38 | 24 | 23 | 0 | 23 | 69* | 48*
Cc1ccc2[nH]c(CCN(C)C)c(CN3CCOCC3)c2c1 | -6 | -13 | -9 | . | 1 | -11 | .
CCCCN1CC[C@H]2C=CC[C@@H](C(=O)Nc3ccc(Cl)cc3Cl)[C@H]2C1=O | . | 27 | 14 | 10 | 6 | 39 | .
COc1ccc(/C=C2\SC(=O)N(CCNC(=O)Cc3coc4cc(OC)ccc34)C2=O)cc1 | 10 | 19 | -5 | -4 | -13 | 1 | .
O=C(Cc1cccc2ccccc12)Nc1ccccc1Br | 7 | 8 | -5 | 8 | 28 | 16 | .
CCOC(=O)CSc1nc(-c2ccccn2)ncc1OC | 10 | -9 | -26 | 11 | -9 | -21 | .
CCc1ccc(C2CC(=O)NC(SCC(=O)OC(C)C)=C2C#N)cc1 (configuration not stated) | 15 | 32 | 12 | -6 | 18 | 55* | 57*
S=C(Nc1ccccc1)Nc1ccc(Cl)cc1Cl | -10 | 19 | 26 | 0 | 15 | 5 | .
CCOC(=O)c1cn(-c2ccccc2)nc1-c1ccncc1 | -57 | 38 | 35 | . | -1 | 51* | 46*
COC(=O)[C@H](Cc1ccccc1)N1C/C=C\COc2c(Cl)cc(Cl)cc2S1(=O)=O | 29 | 20 | -9 | . | . | 52* | 37
COc1ccc(Cl)cc1NC(=O)CN(C)C(=O)c1sccc1-c1ccccc1 | . | 21 | 19 | . | 19 | 47 | .
Cc1oc(-c2ccc(-c3ccccc3)cc2)nc1CN(CCO)C(C)C | 25 | 5 | 11 | 4 | 20 | 25 | .
CCOc1ccccc1N1C(=O)c2ccc(C(=O)Nc3cccnc3)cc2C1=O | -13 | 6 | 13 | 7 | 13 | 50* | 21
Cc1ccc(C)c(-c2csc(N/N=C/c3ccco3)n2)c1 | 15 | 30 | 18 | 5 | 33 | 56* | 39*

Assay outcomes as filed in PubChem.
